Pf growth 96h = P. falciparum growth inhibition at 96 hour, primary screen for plastid delayed-death inhibitors. P. falciparum luciferase reporter growth, 96 h. Potency, µM (top dose mostly 28.7 µM), without a hit: at the highest dose activity change, negative = inhibition, hits mostly inhibitors. 320,000 compounds, 6.9% hits. AID 504834; note: potency is the fitted concentration of half-maximal effect; % is set by controls: 0 for no effect and ±100 for the full control effect
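Two parasite generations (96 h, 37 C, 5% CO2) of compound exposure in infected erythrocytes (0.05% parasitemia, 2% hematocrit). Luciferase-reporter P. falciparum; decreased luminescence indicates inhibited growth, aimed at apicoplast-acting delayed death.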
Shiga inhibitor = blocks Shiga toxin action in Vero cells; inhibition, % at 38.7 µM; 290,000 compounds, 9.2% hits; Vero cells, Shiga toxin protein synthesis inhibition reporter; in the data active = inhibition mostly above about 28%, no sharp cut-off; inactive = mostly below about 43%; note: 0% is about no effect
Sm TGR inh = blocks Schistosoma mansoni thioredoxin glutathione reductase; AID 485364; 360,000 compounds, 3% hits; purified TGR, DTNB reduction, TNB absorbance 405 nm; Q962Y6; Potency, µM (doses to about 114 µM), without a hit: top-dose activity change, negative = inhibition, usual class: inhibitors; note: potency is the fitted concentration of half-maximal effect; % is set by controls: 0 for no effect and ±100 for the full control effect; nearly all actives have a fitted effect of over 60% in size
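TGR 20 nM + NADPH 100 uM (dispensed conc.), cpd preinc 15 min RT; start with NADPH (500 uM addition) then DTNB (15 mM addition). Kinetic TNB absorbance, 405 nm filter. Four-parameter Hill fit across titration.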
Cycloheximide cs = counter-screen for Shiga toxin inhibitors: cycloheximide protein synthesis inhibition | cell reporter, cycloheximide protein synthesis inhibition counterscreen | max response, % | 300,000 compounds, 12% hits | AID 2314; in the data active = max response mostly above about 13%, no sharp cut-off; inactive = mostly below about 14%; note: read at 38.3 µM for the half of the compounds with a filed dose; 0% is about no effect
NS1 inh = blocks influenza NS1 protein function. 270,000 compounds, 0.4% hits. AID 2326. Potency, µM (series often up to 46.1 µM), for the others: top-dose activity, positive = more growth; calls by dose curve; note: potency is the fitted concentration of half-maximal effect; actives are rising curves; nearly all actives have a fitted effect of over 50% in size
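Growth recovery, yeast-based: influenza A NS1 expressed in S. cerevisiae causes slow growth, and suppressors are detected by OD600. The parent strain without NS1 is used as positive control.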
Pf growth 48h = P. falciparum growth inhibition at 48 hours (one generation); P. falciparum luciferase growth in erythrocytes, 48 h; Potency, µM (titrated, usually from 28.7 µM), for the others: at the highest dose activity change, negative = inhibition, hits mostly inhibitors; 310,000 compounds, 5.9% hits; note: potency is the fitted concentration of half-maximal effect; % is set by controls: 0 for no effect and ±100 for the full control effect
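Parasite viability was followed by luminescence of a genomically integrated firefly luciferase. Cultures held 0.1% parasitemia at 2% hematocrit (final), incubated under 5% CO2 at 37 C.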
* = called active by the depositor; ? = inconclusive; nt = no result shown; + = active, no number. Hits are enriched below; roughly 21% of the tested compounds scored in any of these assays. Unless noted, calls come from the whole dose curve; as a rule, active = well fitted curve in the direction sought with a large enough effect; inconclusive = small, poorly fitted or top-dose-only effect, or another doubt; inactive = no such curve, though single readings can be large; an effect the other way counts as inactive or inconclusive.

SMILES	Pf growth 96h	Shiga inhibitor	Sm TGR inh	Cycloheximide cs	NS1 inh	Pf growth 48h
COc1cccc(NC(=O)[C@H](CC(C)C)NC(=O)N2CCn3c2nc2ccccc23)c1	5.86µM*	-5.9	-1.5%	-7.7	25.3%	?
COC1(OC)C(/C=C/c2ccc(Cl)cc2)C(C#N)(C#N)C1(OC)OC (stereo unspecified)	?	40.6*	-27.6%	19.3*	-16.5%	?
CC1CCN(C(c2ccccc2)c2sc3nc(-c4ccco4)nn3c2O)CC1 (stereo unspecified)	nt	nt	8.1%	nt	nt	nt
Cc1cccc(NC(=O)CCCN2C(=O)C(c3ccccc3)Oc3cccnc32)c1C (stereo unspecified)	20.8%	-1.8	4.4%	1.0	-3.3%	?
COc1ccc2cc(CCNC(=O)CC(C)(C)C)c(=O)[nH]c2c1	470.3%	26.3	-14.8%	-0.7	-4.7%	-10.4%
Oc1ccc(N=Nc2n[nH]c(-c3ccc(Br)cc3)n2)cc1	67.6%	24.2	-2.5%	19.5*	3.2%	7.2%
COc1ccc(NC(=O)C(Cc2ccccc2)NS(=O)(=O)c2ccc3c(c2)CCC(=O)N3)c(OC)c1 (stereo unspecified)	nt	nt	3.1%	nt	nt	nt
Cc1ccc([N+](=O)[O-])cc1S(=O)(=O)Nc1ccc(C(=O)NCC2CCCO2)cc1 (stereo unspecified)	7.9%	nt	4.3%	nt	nt	-11.6%
O=C(Nc1nc(-c2ccc(F)cc2)cs1)C1CCN(C(=O)c2ccc(F)cc2)CC1	6.57µM*	nt	-7.4%	nt	nt	?
CCOC(=O)C1=C(C)N(c2ccccc2)C(=O)/C1=C\c1ccco1	?	3.1	44.7µM*	5.6	-7.7%	19.6%
CCOC(=O)C1(CCOc2ccccc2)CCN(Cc2ccc(-n3cccn3)cc2)CC1	?	13.8	3.4%	-2.4	2.8%	14.7µM*
CCCc1nc(SCc2ccccc2Cl)n[nH]1	-17.3%	23.2	1.9%	23.7*	-69.4%	nt
COc1ccc(CN(CC(=O)NCCc2ccccc2)C(=O)CCC(=O)Nc2cc(C)ccn2)cc1	0.5%	-10.1	-5.8%	-5.1	-8.1%	-21.4%
CCCCOc1ccc(NC2=NC3(CCCC3)N=C(N)N2)cc1	?	-9.3	-15.8%	-2.3	-39.9%	1.17µM*
COc1ccc(C(=O)NCCS(=O)(=O)N2CCN(C(=O)c3ccco3)CC2)cc1	-28.3%	nt	-2.0%	nt	nt	24.3%
COc1ccc(OC)c(CNC(=O)CN(c2ccc(C)cc2)S(=O)(=O)N(C)C)c1	nt	nt	1.3%	nt	nt	nt
N#Cc1cc(-c2ccccc2)cn(Cc2c(Cl)cccc2Cl)c1=O	1.65µM*	-7.6	-11.7%	0.5	-2.6%	?
C/C(=N\NC(=O)C(=O)Nc1cccc(Cl)c1C)c1ccncc1	-4.3%	-9.6	0.0%	-3.0	5.5%	-4.5%
COc1cccc(CNn2c(-c3cccc(C)c3)nc3ccccc3c2=O)c1	9.28µM*	24.5	-11.3%	19.0*	-1.0%	nt
O=C(NC1CCCCC1)Oc1ccccc1	0.0%	51.5	25.2%	29.6*	-4.4%	57.0%
O=C(N/N=C/c1ccc(COc2ccc(Br)cc2)o1)c1ccc2c(c1)OCO2	-2.3%	26.3	-23.6%	15.4*	-0.1%	2.1%
O=C(O)c1cn(-c2ccccc2)nc1-c1cccnc1	nt	6.5	2.7%	4.3	?	nt
CS(=O)(=O)c1ccc(-c2csc(-c3cccnc3)n2)cc1	-15.8%	54.0	7.8%	39.1*	-0.9%	nt
CCCCn1c(N)c(N(CC(C)C)C(=O)c2ccc(F)c(S(=O)(=O)N3CCOCC3)c2)c(=O)[nH]c1=O	?	nt	-2.3%	nt	nt	?
Cc1nc(-c2ccccc2)sc1CCNS(=O)(=O)c1ccccc1	nt	nt	-2.2%	nt	nt	nt
SMILES	Pf growth 96h	Shiga inhibitor	Sm TGR inh	Cycloheximide cs	NS1 inh	Pf growth 48h
COc1cccc(-c2nc(S(=O)(=O)c3ccccc3)c(N3CCC(C)CC3)o2)c1	nt	nt	-24.0%	nt	nt	nt
CC(C)Cn1c(N)c(C(=O)CSc2nnc(C3CC3)n2C2CC2)c(=O)n(C)c1=O	8.28µM*	nt	-3.0%	nt	nt	?
Cc1cc(Nc2nn(C)c(N)c2C#N)ccc1F	-4.6%	7.6	-9.8%	10.8	2.7%	31.9%
O=C(C1CCCN(S(=O)(=O)c2cccc3cccnc23)C1)N1CCN(c2ccccc2F)CC1 (stereo unspecified)	14.7µM*	-6.1	9.0%	-3.0	-57.2%	nt
CCOc1cc(N2CCOCC2)c(OCC)cc1NC(=O)[C@H](C)N1C(=O)C2CC=CCC2C1=O (stereo partly specified)	-1.6%	-10.2	-7.1%	1.3	nt	-5.9%
CC1CCCC(C)N1C(=O)COC(=O)CNC(=O)c1ccccc1F (stereo unspecified)	?	nt	-3.6%	nt	nt	-1.5%
COc1cccc(NS(=O)(=O)c2ccc(-n3cccn3)cc2)c1	-20.3%	-5.4	4.7%	-1.8	-1.9%	23.5%
Cc1cc(S(=O)(=O)N2CCCC2)ccc1OCC(=O)NC1CCCC1	27.6%	-5.5	6.6%	-1.6	-3.0%	-1.0%
Cc1cc(C)c2c(N)c(-c3nc4ccccc4[nH]3)sc2n1	-62.4%	80.7*	12.8%	44.6*	-58.4%	-32.3%
COc1ccc(-c2nc3ccccc3s2)cc1NC(C)=O	0.2%	99.8*	4.1%	35.0*	-8.0%	85.4%
O=C(NCc1ccccc1)c1ccc2nc(N3CCOCC3)sc2c1	-1.0%	11.0	10.3%	10.5	-5.1%	10.9%
CC(NS(=O)(=O)c1ccc(OCC(=O)NCc2ccncc2)cc1)c1ccccc1 (stereo unspecified)	?	-11.2	-3.1%	9.2	9.6%	-7.1%
Cc1nc2ncnn2c(C)c1CCC(=O)NCCCN1CCN(c2cccc(Cl)c2)CC1	?	-13.3	79.4µM*	-1.6	5.2%	?
CCCCn1c(=N)c(S(=O)(=O)c2ccc(Cl)cc2)cc2c(=O)n3cccc(C)c3nc21	nt	nt	2.3%	nt	nt	nt
CN(N=Nc1ccc([N+](=O)[O-])cc1)c1ccccc1	161.4%	54.5*	-10.3%	68.2*	-1.1%	90.5%
CCCCCCOC1(c2ccccc2)OC(=O)c2ccccc21 (stereo unspecified)	8.28µM*	-0.4	-24.7%	-3.3	7.4%	10.4µM*
O=C(Nc1ccc(Cl)cc1)N(Cc1nc2ccccc2c(=O)[nH]1)Cc1cccs1	3.29µM*	-1.4	1.9%	-1.2	5.8%	14.7µM*
Cc1ccc(NC(=O)/C=C/c2ccc([N+](=O)[O-])s2)c(C)c1	3.29µM*	+	-23.1%	22.2*	-6.7%	10.4µM*
Cn1c(=O)c(Oc2ccc(F)cc2)c(O)c2ccccc21	-23.3%	-4.1	0.7%	-3.8	-3.1%	-9.5%
COC(=O)c1ccc(C2=NOC(C)(c3nnc(Cc4ccccc4)o3)C2)cc1 (stereo unspecified)	?	nt	-4.2%	nt	nt	?
COc1cc2c(C#N)c(N3CCCC3)nc(N)c2c(N)n1	?	10.5	7.2%	0.6	?	36.3%
O=C1c2ccccc2C(=O)N1CCc1csc(-c2ccccc2)n1	46.2%	35.8*	9.4%	18.2*	-16.2%	37.8%
CCn1c(=N)n(CC(=O)c2ccc(OC)cc2)c2ccccc21	30.6%	5.7	2.1%	19.5	-1.1%	35.0%
C/C(=N\Nc1ccc(C(=O)c2c(C)cc3ccccn23)cc1[N+](=O)[O-])c1ccc(O)cc1	?	-6.6	-0.4%	-5.0	2.7%	9.28µM*
CCCCCCN=C1CC(C)(C)CC(=O)/C1=C(/O)CCC	6.57µM*	-7.9	6.5%	0.0	-36.0%	?
CN1CCN(C(=S)Nc2ccc(Cl)cc2)CC1	16.4%	2.9	0.0%	-3.0	3.5%	6.0%
